The nature of experiment [1]: qHTS assay to identify small molecule antagonists of the vitamin D receptor (VDR) signaling pathway - cell viability counter screen (AID 743225). Note: nearly all actives have a fitted effect of over 50% in size. In a few lines: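 Parallel cytotoxicity test: VDR-UAS-bla HEK 293T, 3 nM (final) 1-alpha,25-dihydroxyvitamin D3 with test compound, 16 h, 37C. Endpoint is CellTiter-Glo luminescence in the same wells.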
Experiment [2] in a line: qHTS assay to identify small molecule agonists of the endoplasmic reticulum stress response signaling pathway - cell viability counter screen (AID 1159517; calls by dose curve; note: nearly all actives have a fitted effect of over 50% in size; note: potency is the fitted concentration of half-maximal effect). In a few lines: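 In parallel with the ESRE reporter read, cytotoxicity was scored by CellTiter-Glo luminescence (30 min, room temperature) on HeLa ESRE-bla cells dosed for 5 hr.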
Experiment [3] is described as follows: qHTS assay to identify small molecule antagonists of the retinoid-related orphan receptor gamma (ROR-gamma) signaling pathway - cell viability counter screen (AID 1159520). Note: nearly all actives have a fitted effect of over 50% in size. In a few lines:
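Tet-on ROR gamma CHO cells were given compounds for 2 hr, then doxycycline hyclate at 1 uM final, and incubated 16 hr at 37 C. Viability was measured as ATP content by CellTiter-Glo luminescence.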

Experiment [4] is described as follows: qHTS assay to identify small molecule agonists of the AP-1 signaling pathway - cell viability counter screen (AID 1159525; calls by dose curve; note: nearly all actives have a fitted effect of over 55% in size). In a few lines: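 Same-well cytotoxicity counter screen of the Tox21 10K library in ME-180 cells. The readout is ATP-dependent luminescence after 5 h compound treatment. Data are normalised to DMSO and tetra n-octyl ammonium bromide controls.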

The target in experiment [5] is Retinoic acid receptor RXR-alpha (Homo sapiens) (UniProt P19793). Nature of the experiment: qHTS assay to identify small molecule agonists of the RXR signaling pathway (AID 1159527; calls by dose curve; note: nearly all actives have a fitted effect of over 35% in size). Put shortly:
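16 hr incubation of compound-treated RXR-alpha-UAS-bla HEK 293T cells (2% charcoal-stripped FBS, 37 C) preceded a 2 hr room-temperature LiveBLAzer FRET substrate step and blue/green fluorescence measurement.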

Experiment [6] can be described thus: qHTS assay to identify small molecule agonists of the RXR signaling pathway - cell viability counter screen (AID 1159529).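 Note: HEK 293T cells carrying an RXR-alpha UAS beta-lactamase reporter; series mostly up to about 77 µM; nearly all actives have a fitted effect of over 50% in size.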 In a few lines:
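In this parallel viability measure, GeneBLAzer RXR-alpha HEK 293T cells (2% charcoal-stripped FBS) were given a 5 hr preincubation, treated with compounds 16 hr at 37 C, and read by CellTiter-Glo luminescence.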

Experiment [7] deals with Nuclear receptor ROR-gamma (Homo sapiens) (UniProt P51449). Nature of the experiment: qHTS assay to identify small molecule antagonists of the retinoid-related orphan receptor gamma (ROR-gamma) signaling pathway (AID 1159521). In a few lines:
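Decreased RORE-driven luciferase luminescence indicates antagonism. Tet-on RORγ CHO cells received compound, then 1 uM final doxycycline 2 h later; signal read after 16 h incubation.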

Experiment [8] in a line: qHTS assay to identify small molecule agonists of the AP-1 signaling pathway (AID 1159526; calls by dose curve).

Results filed as inconclusive are left out. The source made the active and inactive calls. Unless noted, calls come from the whole dose curve; as a rule, active = well fitted curve in the direction sought with a large enough effect in the repeat runs; inconclusive = weak or mixed curves; inactive = no such curve, though single readings can be large; an effect the other way counts as inactive or inconclusive.

Chain of Retinoic acid receptor RXR-alpha (Homo sapiens) (P19793 whole entry, looked up): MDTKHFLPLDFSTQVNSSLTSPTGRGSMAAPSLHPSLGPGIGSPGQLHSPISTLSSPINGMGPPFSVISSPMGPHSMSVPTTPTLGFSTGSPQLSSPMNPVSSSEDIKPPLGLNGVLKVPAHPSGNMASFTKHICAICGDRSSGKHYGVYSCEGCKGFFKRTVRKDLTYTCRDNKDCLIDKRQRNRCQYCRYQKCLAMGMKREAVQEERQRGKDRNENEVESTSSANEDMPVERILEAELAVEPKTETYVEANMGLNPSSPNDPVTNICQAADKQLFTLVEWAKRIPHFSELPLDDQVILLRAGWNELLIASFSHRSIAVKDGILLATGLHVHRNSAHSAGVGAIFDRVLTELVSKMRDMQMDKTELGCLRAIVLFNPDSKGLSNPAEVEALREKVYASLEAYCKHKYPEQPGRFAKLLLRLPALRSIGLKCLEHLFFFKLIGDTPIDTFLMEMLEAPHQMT

For `CC(=O)OC1(c2ccccc2)CCN(CCc2ccccc2)CC1`, the Potency result in experiment [1], in experiment [2], in experiment [3], in experiment [4] and in experiment [6] was “inactive” throughout. For the same molecule, the call in experiment [5] was inactive.
For the molecule `CN(CCCC(O)c1cccnc1)N=O` (stereo not drawn), the Potency entry in experiment [3], in experiment [7], in experiment [4], in experiment [8] and in experiment [6] was “inactive” throughout. Moreover, the molecule was classed as inactive in experiment [5].
For `CCc1ccccc1C`, the Potency entry in experiment [3], in experiment [7], in experiment [4], in experiment [8] and in experiment [6] was “inactive” each time. Further, in experiment [5], the outcome was inactive.
Take `CC[C@H]1C[C@@H]2C[C@H]3c4[nH]c5ccc(OC)cc5c4CCN(C2)[C@@H]13`: the Potency entry in experiment [1], in experiment [2], in experiment [3] and in experiment [7] was “inactive” in each case.
With `CSCCCN=C=S`, the Potency entry in experiment [1], in experiment [7], in experiment [8] and in experiment [6] was “inactive” throughout. For the same molecule, the Potency in experiment [2] is 19.5 µM (active). Also, the call in experiment [5] was inactive.
